Reference: paper PMC12136788
Residue numbers refer to the chain shown, from its start. Over roughly 24,000 sequences, “enrichment r” has its median near 0.99; the highest 2% begin near 3.7. Shown is part of a subset that was picked to be rich in the highest values.

B1: chr3:10015032:10015033:+_ENSMUSG00000027533_ENSMUST00000029046|mus_mus|mus_mus_mus_hu_True|1_28 (ssRNA)
RNA: GGGAGUUCUACAGUCCGACGAUCGUUUUUACCAUCACAAGUGAUGAUACAAUCUGGCUUGGCCAUUGCGCCCAUUUUUCGCAAAGCUAUUCCCACUCCUAGCUCCUUCAUGUACUCAUCAAAGCCUUUGCUGUCCAUCAGGCGCAACAGAGGAUUGAGCAUCA
B2: chr7:151048522:151048523:+_ENSG00000013374_ENST00000566856|hu_mus|hu_hu_hu_mus_True|18_78 (ssRNA)
RNA: GGGAGUUCUACAGUCCGACGAUCCUGUUUCUUAUUUAUUACGAUCUUGAUGUAAUUUUCUUGAAGUCCGAAAGUUUCAGCUAUUUGACACCUCAGGUCUCUACCAGUGACAUGCAAUCGGGUCUCCAACAAGCUUUUCUUAUCCAACAGAGGAUUGAGCAUCA
B3: chr19:7991675:7991676:-_ENSG00000104980_ENST00000595831|hu_hu|motif|central (ssRNA)
RNA: GGGAGUUCUACAGUCCGACGAUCCCAAAUCUCAGGCUUAUGCACAAGAUGGAAGAGCACUGUUAAAAUUAAAAAAUGGACCGGAAGUGGCUUGGCUGACGUGGCUAGCGGGCCACUGAGCCGCGGGUCCCGGGUCCCACCCUGCAACAGAGGAUUGAGCAUCA
B4: chr19:7991675:7991676:-_ENSG00000104980_ENST00000595831|hu_hu|FALSE|FALSE (ssRNA)
RNA: B3 RNA with G82U, G83A
B5: 193332725_193333477_540_CDS_ENSG00000198836_ENST00000392438|human|control|control (ssRNA)
RNA: GGGAGUUCUACAGUCCGACGAUCCCACUGAUCAAAAGUCUUUUUGGCUGUGUAGCCACCCCCAACAGCCGAUCCUAGUAUGAGAUAGCGAAGUUUUAAGAGUCUCGUAGCUAAUCUUGCUGGCCAAAAAUUCCUGCGAGGCUGCAACAGAGGAUUGAGCAUCA
B6: chr9:100883651:100883652:-_ENSG00000106789_ENST00000375077|hu_mus|FALSE|FALSE (ssRNA)
RNA: GGGAGUUCUACAGUCCGACGAUCUCCCAAGGCAAGAAGGAAGGAGCCGAGGGCGGCUUUGCUGCUUGGGUGGUCACUGUGUCAGGGGGCAGUGUUGCUCCAUUAGCCCAAGAACAUAAAAACAUAAUCUUAAAAAAAUAUGACCAACAGAGGAUUGAGCAUCA
B7: chr11:46405157:46405158:+_ENSG00000110492_ENST00000395566|hu_hu|hu_hu_hu_mus_False|1_98 (ssRNA)
RNA: GGGAGUUCUACAGUCCGACGAUCCCCUCCCCACUUUGGCUGGGGAGUGUGGGCGUGAGAGGACAGGCGUGAUUGACAGAGCUGACAGGAAGACAAAAGGCACUGGUGGGUUAUAUCUUGGGCCUGUGGGAGAGGAGGCGUGGGCAACAGAGGAUUGAGCAUCA
B8: chr7:54825262:54825263:-_ENSG00000132432_ENST00000352861|hu_hu|motif|central (ssRNA)
RNA: GGGAGUUCUACAGUCCGACGAUCCCGACUUGGCUCAACAAACUGCAUUACCUGAUCCAUGACUGCCUACCCAACCGACACCGGAAAUGCCAGGGACACGUAGCACUGGAGCUUGCUGAUGGAGGCCCACCGGAACCGGAAUCCCAACAGAGGAUUGAGCAUCA
B9: chr1:129704038:129704039:+_ENSMUSG00000026349_ENSMUST00000027587|mus_mus|FALSE|FALSE (ssRNA)
RNA: GGGAGUUCUACAGUCCGACGAUCAGGCCAAAGCUGCCCUCCAAGUGUCGGUUGGCCUGCAUUAAUUACAGCUGUGCCUGCACACUUGUCUCAACAUCAAGUACUGAGGGAAAACGGGAAUGCACUCUGCCUCUGGUCAGUACACAACAGAGGAUUGAGCAUCA
B10: chr10:110404880:110404881:-_ENSMUSG00000035798_ENSMUST00000041723|mus_hu|motif|central (ssRNA)
RNA: GGGAGUUCUACAGUCCGACGAUCGUUUUUGUGAUACUUGUCACCAAGGUUAACUGAAACAUUGAAUGUUAAAAGCAAUCGGGUUGGAUCCACACUAUGUGUUCUAUAUGCUGCCCACAUUAAAGGCGUCAUUCCAUUCUGAUCCAACAGAGGAUUGAGCAUCA
B11: 23688267_23688387_1410_3pUTR_ENSMUSG00000048439_ENSMUST00000049887|mouse|control|control (ssRNA)
RNA: GGGAGUUCUACAGUCCGACGAUCUGAAUUUGUGGUGUUCUGCUGCUCAGCUUCCCAGACUGUAGGCAUGCAGGACAUGCCUGGCUAAGGCAUUCUUUCUGUAUUUAAACCUGACCUUUAUACAGUCAGAAGCUCGACCGGUGGCAACAGAGGAUUGAGCAUCA
B12: chr2:228221723:228221724:+_ENSG00000168958_ENST00000354503|hu_mus|FALSE|FALSE (ssRNA)
RNA: GGGAGUUCUACAGUCCGACGAUCGACCAUUUCUCUUUUAGCACGCUCUUUAUUCUCCUCUUCCAGAAGUUGGAGACGUCUAUUUAAUUUGAUUAUCUGACGUCUUAAUGAAGCUGCAUCUACCACAGUCAUGUCAUCUGAAGCCAACAGAGGAUUGAGCAUCA
B13: 60766941_60767061_3855_CDS_ENSG00000011028_ENST00000303375|human|control|control (ssRNA)
RNA: GGGAGUUCUACAGUCCGACGAUCGAAGGCCUGGGUGUAGGGGUCGGGCACGUAGGCCAGGCUGGCAUUGCGGCUCUCACACAGCAGGAGGGCAUCGUGCCAGCGCAGCGGCUUCUGAAGCAGCCGGAAGGUGCCGUUGAGGUACAACAGAGGAUUGAGCAUCA
B14: chr3:196311055:196311056:+_ENSG00000174013_ENST00000440469|hu_hu|FALSE|FALSE (ssRNA)
RNA: GGGAGUUCUACAGUCCGACGAUCGACCUUUGGAAGUCCUCUAAAAGCAACCCCCAGGAACUCAUAUCCACGUUCAAAAGCUAAAGUCUUAUCUUCCAUGUCCAAGAUGACUCGAAUUCUUUCUCCUAUCUGAUAUUUUGGUGCCAACAGAGGAUUGAGCAUCA
B15: chrX:71549762:71549763:+_ENSMUSG00000019087_ENSMUST00000019231|mus_mus|mus_mus_mus_hu_False|28_98 (ssRNA)
RNA: GGGAGUUCUACAGUCCGACGAUCAAACCCGUGUACUCACUCUUAACAGCACAACAUCACCAGAAAACGAUAACGACAGCCAAGCAGGACAGACAGUUAAGUAGUACUUCCACACCUCCAAACUCAGGGAGCCCUAUAACCUUACAACAGAGGAUUGAGCAUCA
B16: chr2:140009677:140009678:+_ENSMUSG00000027384_ENSMUST00000044825|mus_mus|FALSE|FALSE (ssRNA)
RNA: GGGAGUUCUACAGUCCGACGAUCGCUGCUAACCACCAGGUCAAACGUGUUUUCUUGGAAGGGAAGGAAUUCUUCAUCAGCUAAAAUAUUCACAGUAGGAAUAUCUGUUUCUAAAGAAUUUUUCAAAGCAUGCUCUGCAAUGUCCAACAGAGGAUUGAGCAUCA
B17: 112506700_112506820_3235_3pUTR_ENSMUSG00000032727_ENSMUST00000109272|mouse|control|control (ssRNA)
RNA: GGGAGUUCUACAGUCCGACGAUCAAUAAAUACCCUCCCGUCCAGUCACUAGGACCACUACCUCCUACCUACUCUUCAGCACGACCUUGAAGCGACUCACACUUAUAAACAGCAACACAACUAGGAAAAUAAAAAAAAAAAUCACAACAGAGGAUUGAGCAUCA
B18: 32740819_32743422_11525_CDS_ENSG00000115760_ENST00000421745|human|control|control (ssRNA)
RNA: GGGAGUUCUACAGUCCGACGAUCCAGCAUCAACUGUAAAAAUAAUCUUCGUAUAAACCCUGAAAUGUUCCCAGAUGUUGGAAGGUUCCCUCUUUGAGGAGAUGUCUGAAAUAGUUCACAAAGAACCUGUGCCAUCAGCUUUUGCAACAGAGGAUUGAGCAUCA
B19: chr1:32661602:32661603:+_ENSG00000084652_ENST00000373610|hu_hu|FALSE|FALSE (ssRNA)
RNA: GGGAGUUCUACAGUCCGACGAUCCAGCAUCCCUCUUCCUUGGAAGGUCCUCAAUACAAACACUGUCAUGUGCAAAAAAAAAAGAAAAAGAAAAAAAAAAAAAAAGAAAAAGAAAUAAAGAAAAAAACACCUUCAGAAAUAAUCCAACAGAGGAUUGAGCAUCA
B20: chrX:71549762:71549763:+_ENSMUSG00000019087_ENSMUST00000019231|mus_mus|mus_mus_mus_hu_False|28_88 (ssRNA)
RNA: GGGAGUUCUACAGUCCGACGAUCAAACCCGUGUACUUCUUAUUGUUACAUCACCCCCACCAGAAAACGAUAACGACAGCCAAGCAGGACAGACAGUUAAGUAGUACUUCCACACCUCCAAACUCAGGGAGCCCUAUAACCUUACAACAGAGGAUUGAGCAUCA
B21: chr3:41266445:41266446:+_ENSG00000168036_ENST00000349496|perfect_dup|FALSE|FALSE (ssRNA)
RNA: GGGAGUUCUACAGUCCGACGAUCCAUAGCAGCUCGUACCCUCUGAGCUCGAGUCAUUGCAUACUGUCCAUCAAUAUCAGCUACUUGUUCUUGAGUGAAGGACUGAGAAAAUCCCUGUUCCCACUCAUACAGGACUUGGGAGGUCAACAGAGGAUUGAGCAUCA
B22: chrX:140365796:140365797:-_ENSMUSG00000031285_ENSMUST00000033642|mus_mus|mus_mus_mus_hu_False|28_108 (ssRNA)
RNA: GGGAGUUCUACAGUCCGACGAUCCUUCUCAUUACUUAGUGCCUGCAAGGUUCUGGUUCGGUAGAAGCUACAGUGGGCGCUGUGAGUGGGGCUAGGCAACCCAUUCAUCCGUGACCCUCGCAUGUUCCUGGAUGUCUUAUCUCUCAACAGAGGAUUGAGCAUCA

Molecular target: T1, UNK ZnF1-3 (human, UniProt Q9C0B0 31-174)
T1 sequence: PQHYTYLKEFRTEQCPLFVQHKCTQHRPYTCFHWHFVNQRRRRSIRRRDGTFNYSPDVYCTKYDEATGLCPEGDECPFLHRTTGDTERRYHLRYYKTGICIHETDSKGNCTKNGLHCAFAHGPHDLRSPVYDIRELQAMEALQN
Assay: nsRBNS (natural sequence RNA bind-n-seq); RBNS binding buffer (assumed for nsRBNS): 25 mM Tris pH 7.5, 150 mM KCl, 3 mM MgCl2, 0.01% Triton X-100, 500 ug/ml BSA, 20 U/ml SUPERase-In, 4 C; UNK is unkempt and MSI1 is Musashi-1; names of the RNAs are library labels; protein concentration not given here; high values mean tight binding

Binder	binding signal [enrichment R]
B1	0.662
B2	0.639
B3	3.81
B4	4.68
B5	1.11
B6	2.88
B7	2.22
B8	1.13
B9	0.746
B10	0.601
B11	0.457
B12	0.795
B13	0.939
B14	1.13
B15	1.72
B16	1.19
B17	4.38
B18	1.97
B19	4.33
B20	1.85
B21	0.798
B22	0.752
